Source: PubChem BioAssay (Tox21)
Inconclusive results are not listed. Active and inactive are the calls of the source. Unless noted, calls follow the shape of the dose curve; as a rule, active = well fitted curve in the direction sought with a large enough effect in the repeat runs; inconclusive = weak or mixed curves; inactive = no such curve, though single readings can be large; an effect the other way counts as inactive or inconclusive.

Key:
[1] = qHTS assay to identify small molecule antagonists of the vitamin D receptor (VDR) signaling pathway - cell viability counter screen (AID 743225); also: % is scaled to controls: 0 for no effect and ±100 for the full control effect; nearly all actives have a fitted effect of over 50% in size
Method in brief: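 Cytotoxicity counter screen read by CellTiter-Glo luminescence (30 min, room temperature) in the same wells as the VDR-bla antagonist readout. HEK 293T VDR-UAS-bla cells had 16 h at 37C with compound and 3 nM (final) 1-alpha,25-dihydroxyvitamin D3, then 2 h with FRET substrate.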

[2] = qHTS assay to identify small molecule agonists of the NFkB signaling pathway (AID 1159509; active = well fitted curve in the direction sought with a large enough effect in the signal ratio in the repeat runs, not every such curve was filed as active; the % refers to the signal ratio; also: series mostly up to about 61 µM; % is scaled to controls: 0 for no effect and ±100 for the full control effect)
Method in brief: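 Beta-lactamase reporter assay run in quantitative high-throughput format on an NF-kB-responsive ME-180 line, with 5 hr compound treatment and a FRET-based blue/green fluorescence readout.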

[3] = qHTS assay to identify small molecule agonists of the NFkB signaling pathway - cell viability counter screen (AID 1159515; calls by dose curve; also: series mostly up to about 61 µM; % is scaled to controls: 0 for no effect and ±100 for the full control effect; nearly all actives have a fitted effect of over 55% in size)
Method in brief: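 Plate 2,000 NFkB-bla ME-180 cells/well; incubate overnight. Add compounds, 5 hr at 37 C. Add FRET substrate, 1.5 hr RT. Add CellTiter-Glo, 30 min RT; read luminescence.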

[4] = qHTS assay to identify small molecule agonists of the endoplasmic reticulum stress response signaling pathway - cell viability counter screen (AID 1159517; calls by dose curve; also: series mostly up to about 61 µM; % is scaled to controls: 0 for no effect and ±100 for the full control effect; nearly all actives have a fitted effect of over 50% in size)
Method in brief: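 After overnight attachment, ESRE-bla HeLa cells were treated with Tox21 library compounds for 5 hr. CellTiter-Glo luminescence, read 30 min post-addition at room temperature, reported viability.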

[5] = qHTS assay to identify small molecule antagonists of the retinoid-related orphan receptor gamma (ROR-gamma) signaling pathway - cell viability counter screen (AID 1159520); also: % is scaled to controls: 0 for no effect and ±100 for the full control effect; nearly all actives have a fitted effect of over 50% in size
Method in brief: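 Cytotoxicity was read from cellular ATP (CellTiter-Glo luminescence) after 16 hr at 37 C with 1 uM doxycycline induction. The inducer was added 2 hr after compound transfer to Tet-on ROR gamma CHO cells.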

[6] = target: Nuclear receptor ROR-gamma (Homo sapiens) (UniProt P51449); assay: qHTS assay to identify small molecule antagonists of the retinoid-related orphan receptor gamma (ROR-gamma) signaling pathway (AID 1159521; also: top concentration of the series differs between compounds; % is scaled to controls: 0 for no effect and ±100 for the full control effect; nearly all actives have a fitted effect of over 50% in size)
Method in brief: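 Antagonist read-out: drop in luminescence (ONE-Glo) from an RORE-LUC reporter in CHO cells with doxycycline-inducible ROR-gamma; 2 hr compound pretreatment, 1 uM doxycycline, 16 hr incubation at 37 C.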

[7] = qHTS assay to identify small molecule agonists of the AP-1 signaling pathway (AID 1159526; calls by dose curve; also: % is scaled to controls: 0 for no effect and ±100 for the full control effect)
[8] = qHTS assay to identify small molecule antagonists of the retinoid acid receptor (RAR) signaling pathway - cell viability counter screen (AID 1159551); also: % is scaled to controls: 0 for no effect and ±100 for the full control effect; nearly all actives have a fitted effect of over 35% in size
Method in brief: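 Viability of C3RL4 cells is quantified from ATP by luminescence after 6 h treatment at 37 C with compounds and 1 uM retinol.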

[9] = qHTS assay to identify small molecule agonists of the vitamin D receptor (VDR) signaling pathway - cell viability counter screen (AID 743224)
Method in brief: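 In parallel with the bla FRET readout, cytotoxicity toward VDR-bla cells after 16 h compound exposure was assessed by CellTiter-Glo, with luminescence recorded after a 30 min room-temperature incubation.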

[10] = qHTS assay to identify small molecule agonists of the endoplasmic reticulum stress response signaling pathway (AID 1159516; active = well fitted activation curve with a large enough effect in the signal ratio in the repeat runs, not every such curve was filed as active; the % refers to the signal ratio; also: % is scaled to controls: 0 for no effect and ±100 for the full control effect)
Method in brief: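 Beta-lactamase expression from the ER stress response element in HeLa reporter cells is quantified with the LiveBLAzer B/G FRET substrate, read at 405 nm excitation after 2 hr at room temperature, following 5 hr compound treatment at 37 C.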

[11] = qHTS assay to identify small molecule agonists of the AP-1 signaling pathway - cell viability counter screen (AID 1159525; calls by dose curve; also: nearly all actives have a fitted effect of over 55% in size)
Method in brief: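 Intracellular ATP by Cell Titer Glo luminescence (30 min, RT) in the same ME-180 AP-1-bla wells after the 5 h compound exposure at 37 °C. Normalised to tetra n-octyl ammonium bromide and DMSO controls.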

[12] = target: Retinoic acid receptor RXR-alpha (Homo sapiens) (UniProt P19793); assay: qHTS assay to identify small molecule agonists of the RXR signaling pathway (AID 1159527; calls by dose curve; also: % is scaled to controls: 0 for no effect and ±100 for the full control effect; nearly all actives have a fitted effect of over 35% in size)
Chain of Retinoic acid receptor RXR-alpha (Homo sapiens) (P19793 whole entry, looked up): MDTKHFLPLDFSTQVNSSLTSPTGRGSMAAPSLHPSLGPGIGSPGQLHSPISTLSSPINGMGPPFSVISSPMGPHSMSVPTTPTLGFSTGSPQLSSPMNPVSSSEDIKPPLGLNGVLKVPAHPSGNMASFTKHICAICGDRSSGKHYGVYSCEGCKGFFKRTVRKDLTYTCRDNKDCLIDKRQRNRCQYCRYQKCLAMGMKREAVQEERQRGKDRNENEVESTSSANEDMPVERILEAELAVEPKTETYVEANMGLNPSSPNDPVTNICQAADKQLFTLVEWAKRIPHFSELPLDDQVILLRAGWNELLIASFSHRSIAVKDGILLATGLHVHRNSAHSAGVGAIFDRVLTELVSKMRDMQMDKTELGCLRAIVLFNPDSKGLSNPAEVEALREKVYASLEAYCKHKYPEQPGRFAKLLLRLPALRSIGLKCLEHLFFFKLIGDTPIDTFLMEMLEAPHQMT
Method in brief: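 Agonist-mode beta-lactamase reporter assay: HEK 293T RXR-alpha-UAS-bla cells treated 16 hr at 37 C with compounds, 9-cis retinoic acid as positive control. LiveBLAzer FRET substrate, 405 nm excitation, 460/530 nm emission.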

[13] = qHTS assay to identify small molecule agonists of the RXR signaling pathway - cell viability counter screen (AID 1159529)
Method in brief: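 CellTiter-Glo luminescence gave viability in the wells also read for beta-lactamase. Cells (RXR-alpha-UAS-bla HEK 293T, 2% charcoal-stripped FBS medium) had 5 hr plating, then 16 hr compound exposure at 37 C; tetraoctyl ammonium bromide served as positive control.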

[14] = qHTS assay to identify small molecule agonists of the retinoic acid receptor (RAR) signaling pathway (AID 1159553); also: potency is read from the fitted curve at half-maximal effect
Method in brief: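 Compounds dissolved in DMSO were pinned onto C3RL4 cells seeded the previous day, and plates were held 6 hr at 37 C. RARE-driven luciferase output was then read by luminescence.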

[15] = qHTS assay to identify small molecule antagonists of the retinoic acid receptor (RAR) signaling pathway (AID 1159552)
Method in brief: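 Luminescent RARE reporter read-out in C3RL4 cells: 6 hr co-treatment at 37 C of test compounds with retinol at 1 uM final. Cells plated overnight beforehand; luciferase reagent incubated 30 min at room temperature before reading.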

[16] = qHTS assay to identify small molecule antagonists of the estrogen related receptor (ERR) signaling pathway from Tox21 library - cell viability counter screen (AID 1224834); also: nearly all actives have a fitted effect of over 30% in size; also: potency is read from the fitted curve at half-maximal effect
Method in brief: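 In this quantitative HTS format, ERR cells receive compounds in DMSO and are incubated for 17.5 h at 37 C. Live-cell protease activity is then detected with CellTiter-Fluor.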

[17] = qHTS assay to identify small molecule antagonists of the estrogen related receptor (ERR) signaling pathway - cell viability counter screen (AID 1224818);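 also: series mostly up to about 46 µM; viability measured after 17.5 h of compound exposure; % is scaled to controls: 0 for no effect and ±100 for the full control effect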
Method in brief: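 Cytotoxicity check run alongside the ERR antagonist screen: cells exposed to test compounds 17.5 h at 37 C, viability taken as CellTiter-Fluor fluorescence intensity.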

[18] = tested on: estrogen-related receptor alpha (ERRalpha) with PGC-1alpha coactivator, human; assay: qHTS assay to identify small molecule antagonists of the estrogen related receptor signaling pathway with the pleiotropic PPARgamma coactivator (PGC) (AID 1224821; calls by dose curve)
Method in brief: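 Screening used NTP's PGC/ERR cells, dosed via pin tool with compound in DMSO alongside positive and negative controls. After 18 h at 37 C, One-Glo reagent sat 30 min at room temperature before luminescence detection.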

[19] = qHTS assay to identify small molecule antagonists of the estrogen related receptor signaling pathway with the pleiotropic PPARgamma coactivator (PGC) cell viability counter screen (AID 1224822)
Method in brief: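 Viable cell signal (CellTiter-Fluor, 30 min, 37 C/5% CO2) was measured in PGC/ERR cells after a 17.5 h compound incubation.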

[20] = qHTS assay to identify small molecule agonists of the estrogen related receptor signaling pathway with the pleiotropic PPARgamma coactivator (PGC) (AID 1224823); also: % is scaled to controls: 0 for no effect and ±100 for the full control effect
Method in brief: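 In this quantitative high-throughput screen, an 18 h, 37 C treatment of PGC/ERR cells with compounds in DMSO preceded a One-Glo luminescence read taken after 30 min at room temperature.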

CN(C)C(=O)NC1(c2ccccc2)CCN(CCC[C@]2(c3ccc(Cl)c(Cl)c3)CCCN(C(=O)c3ccccc3)C2)CC1
inactive: Potency [1] | outcome [2] | outcome [3] | outcome [4] | activity, negative = cytotoxicity [5] -2.5% [at 19 µM] | activity change, negative = inhibition [6] -21% [at 19 µM] | activation [7] 11.5% [at 15.8 µM] | activity change, negative = cytotoxicity [8] -1.37% [at 19 µM]

CCC1(C)NC(=O)NC1=O (stereo unspecified)
inactive: Potency [9] | outcome [2] | outcome [3] | outcome [10] | Potency [5] | outcome [11] | Potency [7] | Potency [12] | Potency [13] | outcome [8] | Potency [14]

O=C(C(Cl)Cl)N1CCOC12CCCCC2
inactive: Potency [9] | Potency [1] | outcome [2] | outcome [3] | outcome [4] | Potency [5] | Potency [7] | Potency [12] | outcome [8] | Potency [15] | Potency [14] | Potency [16]

CCC(=O)c1ccc2c(c1)N(CCCN(C)C)c1ccccc1S2
active: Potency [16] 26.6 µM
inactive: outcome [2] | outcome [3] | outcome [10] | Potency [5] | Potency [6] | outcome [8] | Potency [14]

COC(=O)N[C@H](C(=O)N[C@@H](Cc1ccccc1)[C@@H](O)CN(Cc1ccc(-c2ccccn2)cc1)NC(=O)[C@@H](NC(=O)OC)C(C)(C)C)C(C)(C)C
inactive: Potency [1] | outcome [2] | outcome [3] | outcome [4] | Potency [5] | outcome [11] | Potency [7] | Potency [12] | Potency [13] | outcome [8] | Potency [14]

Nc1cccc(S(=O)(=O)O)c1
inactive: Potency [9] | Potency [1] | outcome [2] | outcome [3] | outcome [10] | Potency [5] | Potency [7] | Potency [12] | Potency [13] | outcome [8] | Potency [15] | Potency [14] | Potency [16]

Cc1c(C(=O)NCCO)[n+](=O)c2ccccc2n1[O-]
inactive: Potency [9] | Potency [1] | outcome [2] | outcome [3] | outcome [4] | Potency [5] | Potency [6] | outcome [11] | Potency [12] | Potency [13] | outcome [8] | Potency [16]

C[C@@H]1CN(c2c(F)c(N)c3c(=O)c(C(=O)O)cn(C4CC4)c3c2F)C[C@H](C)N1
inactive: Potency [9] | Potency [1] | outcome [2] | outcome [3] | outcome [4] | activity, negative = cytotoxicity [5] 2.26% [at 19 µM] | activation [7] -6.27% [at 15.8 µM] | activation [12] 12.8% [at 15.8 µM] | activity change, negative = cytotoxicity [8] 2.38% [at 19 µM] | activity, negative = inhibition [15] 6.27% [at 19 µM] | Potency [14] | viability change, negative = cytotoxic [16] -1.89% [at 19 µM]

CCN(O)CC
inactive: Potency [9] | Potency [1] | outcome [2] | outcome [3] | outcome [10] | Potency [5] | Potency [6] | Potency [12] | Potency [13] | outcome [8] | Potency [15] | Potency [14] | Potency [16]

CCN(CC)CCOc1ccc(Cc2ccccc2)cc1
inactive: Potency [1] | outcome [2] | outcome [3] | outcome [4] | Potency [5] | Potency [6] | outcome [11] | Potency [13] | outcome [8] | Potency [16]

CO[Si](C)(C)OC
inactive: Potency [9] | Potency [1] | outcome [2] | outcome [3] | outcome [10] | Potency [5] | outcome [11] | Potency [7] | Potency [12] | Potency [13] | outcome [8] | Potency [15] | Potency [14] | Potency [16]

OCC(CBr)(CBr)CBr
inactive: Potency [1] | outcome [2] | outcome [3] | outcome [4] | Potency [5] | Potency [6] | Potency [7] | Potency [12] | Potency [13] | outcome [8] | Potency [14]

CC(C)(C)C1CCCCC1=O (stereo unspecified)
inactive: Potency [9] | Potency [1] | outcome [2] | outcome [3] | outcome [10] | Potency [5] | outcome [11] | Potency [7] | Potency [12] | outcome [8] | Potency [15] | Potency [14] | Potency [16]

CC1=C(CC(=O)O)c2cc(F)ccc2/C1=C\c1ccc(S(C)(=O)=O)cc1
inactive: Potency [9] | Potency [1] | outcome [2] | outcome [10] | outcome [4] | Potency [5] | Potency [6] | outcome [11] | Potency [13] | outcome [8] | Potency [15] | Potency [14] | outcome [17] | outcome [18] | outcome [19] | outcome [20] | Potency [16]

CC1CN(c2ccccc2)NC1=O (stereo unspecified)
inactive: outcome [2] | outcome [10] | outcome [4] | Potency [5] | Potency [6] | Potency [12] | Potency [13] | outcome [8] | Potency [15] | Potency [16]

N#Cc1ccc(C(c2ccc(C#N)cc2)n2cncn2)cc1
inactive: Potency [9] | Potency [1] | outcome [2] | outcome [10] | outcome [4] | Potency [5] | Potency [7] | Potency [12] | outcome [8] | Potency [15] | Potency [14] | Potency [16]

Cc1ncc(CO)c(CN)c1O
inactive: Potency [9] | Potency [1] | outcome [2] | outcome [10] | outcome [4] | Potency [5] | Potency [7] | Potency [12] | Potency [13] | outcome [8] | Potency [14] | Potency [16]

OCc1ccccc1O
inactive: Potency [9] | Potency [1] | outcome [2] | outcome [10] | outcome [4] | Potency [5] | outcome [11] | Potency [7] | Potency [12] | Potency [13] | outcome [8] | Potency [15] | Potency [14] | Potency [16]

CCCCCCCCCC/C=C/C#N
inactive: Potency [9] | Potency [1] | outcome [2] | outcome [10] | Potency [5] | outcome [11] | Potency [7] | Potency [12] | Potency [13] | outcome [8] | Potency [15] | Potency [14] | Potency [16]

Cc1cc2nc(N)sc2cc1C
inactive: Potency [9] | Potency [1] | outcome [2] | outcome [4] | Potency [5] | Potency [6] | outcome [11] | outcome [8] | Potency [15] | Potency [16]
active: Potency [14] 1.38 µM

CCOc1ccc(NS(=O)(=O)c2ccc(N)cc2)nn1
inactive: Potency [9] | Potency [1] | outcome [2] | Potency [5] | outcome [11] | Potency [7] | Potency [12] | outcome [8] | Potency [15] | Potency [14] | Potency [16]

CC1(C)S[C@@H]2[C@H](NC(=O)C(C(=O)O)c3ccccc3)C(=O)N2[C@H]1C(=O)O (stereo partly specified)
inactive: Potency [9] | Potency [1] | outcome [2] | outcome [10] | outcome [4] | Potency [5] | outcome [11] | Potency [7] | Potency [12] | Potency [13] | outcome [8] | Potency [15] | Potency [14]
